Key:
Assay in all cases: PBM binding z-score (relative to random genomic background probes); higher = stronger binding; sequences stand for … in GC…GCGATTGACAGCGTAGAATGAAGG
[1] = tested on: FXR:RXRa (NR concentration 270 nM, RXRa partner concentration 90 nM)
Outline: (§1)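 Custom Agilent 4×180K protein-binding microarrays carried double-stranded probes, each with a 34-nt variable region. These regions held direct-repeat seeds, single-nucleotide variants, half-site ablations and random human genomic background sequences. Ligand-free nuclear receptor dimers were incubated on the arrays for 1 h, antibodies against each partner (one per run) detected binding, and scanned fluorescence was regression-normalized. Binding z-scores take the random background probes as reference.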

[2] = tested on: LXRa:RXRa (NR concentration 270 nM, RXRa partner concentration 90 nM)
Outline: as §1

[3] = tested on: LXRa homodimer (NR concentration 270 nM)
Outline: as §1

[4] = tested on: LXRb:RXRa (NR concentration 270 nM, RXRa partner concentration 90 nM)
Outline: as §1

[5] = tested on: LXRb homodimer (NR concentration 270 nM)
Outline: as §1

[6] = tested on: PPARa:RXRa (NR concentration 270 nM, RXRa partner concentration 90 nM)
Outline: as §1

[7] = tested on: PPARg:RXRa (NR concentration 180 nM, RXRa partner concentration 90 nM)
Outline: as §1

[8] = tested on: PPARg:RXRa 270nM:90nM, anti-RXR (NR concentration 270 nM, RXRa partner concentration 90 nM)
Outline: as §1

[9] = tested on: PPARg:RXRa 30nM:10nM, anti-RXR (NR concentration 30 nM, RXRa partner concentration 10 nM)
Outline: as §1

[10] = tested on: PPARg:RXRa 90nM:30nM, anti-RXR (NR concentration 90 nM, RXRa partner concentration 30 nM)
Outline: as §1

Sequence	PBM binding z-score [1]	PBM binding z-score [2]	PBM binding z-score [3]	PBM binding z-score [4]	PBM binding z-score [5]	PBM binding z-score [6]	PBM binding z-score [7]	PBM binding z-score [8]	PBM binding z-score [9]	PBM binding z-score [10]
TCTCGGAGAACACGAAGGTCAGAGCTTTCCAGAG	-0.456	0.775	-0.321	0.915	-0.994	1.59	0.33	1.41	2.09	1.74
CCTAGTTGGTCCAGGTCACACACGCTATAGGTAC	1.93	2.22	1.52	2.41	0.771	2.58	1.47	1.46	0.532	1.01
AGAATGAGGTTAAGATCAGGGCAACAGAATACAT	2.64	2.98	0.329	2.17	0.282	3.7	2.57	2.84	1.29	2.24
ATCTCTAGATAAAGTTCAGTGAAAGATCGATAGA	0.465	1.1	1.05	0.684	0.314	1.48	2.39	3.45	1.46	3.1
CCTACTGGGCCATCAGGTCTTTGATATCAACGTT	-0.207	-0.321	-0.21	-0.159	-0.568	0.508	0.773	1.66	0.0943	1.01
CGTCCTAGGTCAAGGTCAGTGAAAGAGACTCGAA	5.87	4.07	0.811	3.5	0.178	4.87	4.31	4.45	1.48	3.5
CAAACTAGGTCACCGGAGGGTCAAAGTCCGCATG	5.69	5.1	1.95	4.16	0.645	5.86	8.8	7.65	4.96	7.5
GCTAGCAGGCCATTTGGGTCACTCCATGACGGGC	-0.16	-0.308	-0.39	-0.515	-0.772	0.964	0.542	0.345	-0.692	-0.372
CCAGACAGGTGAGAAGGCAACTCAGCCTCGATTA	0.0587	-0.0895	-0.234	-0.403	-0.663	0.376	0.575	0.793	-0.21	0.329
TCATATAGGTAAAAGGTAAAAGTCGGTGTGGTAA	1.72	1.53	0.146	1.47	0.114	4.59	7.89	7.76	7.87	8.16
AGAACGAGGCCAATGAGTTGATAGCACGGGTGGC	-0.177	-0.455	-0.576	-0.817	-0.913	0.0353	0.81	-0.06	-0.388	0.093
ATATGTAGGTTATCGGGCCATTCAGTTTGCGCAT	0.607	1.03	0.565	0.95	0.458	3.22	5.22	4.45	1.98	3.76
GTACAAAGGTGAATAGGTCGTTGATGAGTAGGCG	2.27	2.19	0.326	1.78	-0.0357	4.09	4.55	4.78	2.17	4.03
CCTAGCAGGCCAGGGTGACTCAAGCATTTCGCTT	-0.306	-0.411	-0.589	-0.526	-1.43	0.023	-0.26	-0.0399	-0.987	-0.126
ATCTCTAGGTCAAGTTCAGTGAAAGATCGATAGA	5.11	5.65	4.79	3.98	3.26	4.74	5.82	5.4	2.79	4.77
CCTGCTAGGTCAATGGTCAGTTAAAGCAGCTCGC	3.02	2.09	0.0181	1.53	-0.0412	3.22	4.36	4.88	2.78	4.69
CCGACTGGGGCAAAGGTGACCATACTCAGTACGA	0.275	0.171	-0.478	0.634	-1.65	4.77	10.3	8.5	8.35	9.3
AGAATGAGGTTAAGGTCAGGGAAACAGAATACAT	5.36	4.12	0.675	3.93	0.526	5.21	5.25	5.04	2.44	4.29
CTACCAAGGTGAACAAGGTAGTTGATTACTATTC	0.29	0.269	-0.28	0.647	-0.774	1.19	0.675	0.808	0.0377	0.215
AGAACGAGGGCAATGTGTTGATAGCACGGGTGGC	0.748	0.456	-0.316	0.0585	-0.324	1.47	1.55	1.19	0.0423	0.712
ATCTCTAGGTAAAGATAGTTCAGCGAATGCAAAT	0.212	4.41	0.481	0.836	0.431	0.777	0.334	0.42	0.395	0.368
TCTATGAGTTGAAGGGCAACCGACGAGTCCGTTT	0.419	0.7	-0.373	0.405	-0.437	1.2	0.607	1.51	2.54	2.22
TGAATGAGGTTAAGGATCAGGGAACGTGGCGTCG	1.99	1.74	-0.343	1.01	0.386	3.28	3.12	4.57	2.71	4.12
AGAATGAGGTTATACGTAGATCAGGAAAGAAAGT	2.11	1.99	0.118	1.76	0.0606	3.08	2.02	1.97	0.878	1.47
TCCAGTAGGTTACCAATGGGGCATTCAGCTTTCT	0.247	1.53	-0.513	0.676	-0.862	1.6	1.15	2.54	2.63	2.39

Source: the supplement of paper PMC6555819
